# A selection: hits, their analogues and other compounds. The true share with any hit is near 2.4%.
# ClpP mod = qHTS Assay for Activators of ClpP. purified B. subtilis ClpP, FRET peptide cleavage, 20 min. 1.9% of 340,000 active. Potency, µM (highest dose often 57.5 µM), for inactives: at the top dose activity change, negative = active. ATP-dependent Clp protease proteolytic subunit (Bacillus subtilis (strain 168)), P80244; active = well fitted falling curve with a large enough effect; inconclusive = small, poorly fitted or top-dose-only effect; inactive = no such curve, though single readings can be large or run the other way; note: the source files actives as falling curves though it sought activators and does not explain the sign; nearly all actives have a fitted effect of over 65% in size
#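 Buffer: 100 mM Tris/HCl pH8, 100 mM KCl, 0.05% low protease BSA, 2.5% glycerol, 0.01% Tween-20. ClpP 10 microg/mL final; 20 min RT; delta FRET normalized to ADEP and DMSO controls.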
# Rango complex inh = qHTS Assay for Inhibitors of Rango (Ran-regulated importin-beta cargo) - Importin beta complex formation | AID 540263, 2011 | Importin subunit beta-1 (Homo sapiens), Q14974 | 0.031% of 340,000 active | Rango CFP/YFP FRET sensor + importin beta, 45 min | Potency, µM (doses to about 92.2 µM), without a hit: top-dose inhibition of complex formation;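 note: 0% = DMSO wells and 100% = buffer wells lacking importin beta; nearly all actives have a fitted effect of over 15% in size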
#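 FRET biosensor Rango (snurportin 1 IBB between N-terminal EYFP and C-terminal Cerulean), 50 nM in PBS/1 mM DTT/0.02% Tween-20/0.1% BSA, preincubated 5 min RT with compound; 0.125 microM importin beta added, 45 min RT, CFP/YFP FRET ratio read.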
# PTAP TSG101 blk = qHTS Assay for Iinhibitors of HIV-1 Budding by Blocking the Interaction of PTAP/TSG101; Tumor susceptibility gene 101 protein (Homo sapiens), Q99816; Fluorescence polarization, FITC-PTAP peptide / Tsg101 binding; Potency, µM (series often up to 115 µM), inactives show top-dose activity change, negative = inhibition, most hits filed as inhibitors; 340,000 tested, under 10 active; active = well fitted inhibition curve with a large enough effect in the main read-out, with a control signal flat, not every such curve was filed as active; inconclusive = small, poorly fitted or top-dose-only effect, or effect the other way, or a change in a side signal; inactive = no such curve, though single readings can be large or run the other way; note: % of control where 0% means no effect
#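 Fluorescence polarization binding of Tsg101 binding domain (10 uM final) to FITC-labeled PTAP peptide (50 nM final) in HEPES pH 7.5 buffer with NaCl, Tween 20, EDTA, TCEP. Compounds added before peptide; binding 20 min at RT.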
# TDP1 inh = qHTS Assay for Inhibitors of Tyrosyl-DNA Phosphodiesterase (TDP1). recombinant TDP1, AlphaScreen DNA substrate cleavage. Potency, µM (doses to about 130 µM), inactives show top-dose activity change, negative = inhibition, hits mostly inhibitors. 0.28% of 350,000 active; active = well fitted curve in the direction sought with a large enough effect; inconclusive = small, poorly fitted or top-dose-only effect, or another doubt; inactive = no such curve, though single readings can be large; an effect the other way counts as inactive or inconclusive; note: % is set by controls: 0 for no effect and ±100 for the full control effect; nearly all actives have a fitted effect of over 40% in size
#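 AlphaScreen read-out: signal falls as enzyme removes the 3' tyrosine-FITC from a 5'-biotinylated DNA oligo (15 nM, 5 min, RT). Enzyme was E. coli-made recombinant Tdp1 at 1 nM, exposed to compound for 15 min beforehand; beads 10 ug/ml, 10 min.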
# ALOX12 inh = Primary qHTS assay for inhibitors of human arachidonate 12S-lipoxygenase (ALOX12): Round 2; Potency, µM (doses to about 108 µM), for the others: top-dose activity change, negative = inhibition, actives largely listed as inhibitors; AID 1671190, 2021; purified 12hLO, xylenol orange hydroperoxide absorbance; 1.1% of 580,000 active; active = well fitted curve in the direction sought with a large enough effect; inconclusive = small, poorly fitted or top-dose-only effect, or another doubt; inactive = no such curve, though single readings can be large; an effect the other way counts as inactive or inconclusive; note: % is set by controls: 0 for no effect and ±100 for the full control effect
# Target sequence (P18054 whole entry, looked up): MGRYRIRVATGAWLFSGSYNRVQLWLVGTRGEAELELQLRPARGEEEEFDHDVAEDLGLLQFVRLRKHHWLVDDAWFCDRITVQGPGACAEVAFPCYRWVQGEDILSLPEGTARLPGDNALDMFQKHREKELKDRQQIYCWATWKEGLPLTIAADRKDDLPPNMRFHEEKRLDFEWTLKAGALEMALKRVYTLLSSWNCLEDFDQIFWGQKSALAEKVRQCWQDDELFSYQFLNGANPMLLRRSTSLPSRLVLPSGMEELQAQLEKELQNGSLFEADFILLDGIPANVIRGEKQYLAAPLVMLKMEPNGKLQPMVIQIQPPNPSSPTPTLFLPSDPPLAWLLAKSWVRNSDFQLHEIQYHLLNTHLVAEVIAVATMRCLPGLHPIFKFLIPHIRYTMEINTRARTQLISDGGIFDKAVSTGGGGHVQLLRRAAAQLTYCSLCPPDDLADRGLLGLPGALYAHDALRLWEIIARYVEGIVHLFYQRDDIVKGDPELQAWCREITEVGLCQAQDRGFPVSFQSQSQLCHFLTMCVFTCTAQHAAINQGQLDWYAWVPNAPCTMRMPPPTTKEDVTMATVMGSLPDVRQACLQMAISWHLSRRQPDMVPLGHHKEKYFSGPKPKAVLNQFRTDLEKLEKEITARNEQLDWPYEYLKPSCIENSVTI
#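 Purified human 12hLO (150 nM final) in 25 mM Hepes, 0.01% Triton X-100, pH 7.0 was preincubated 15 min at room temperature with compound. Then 40 uM arachidonic acid was added, 30 min. Hydroperoxide was read by Fe-XO absorbance ratio 573/405 nm.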
# Rango release inh = qHTS Assay for Inhibitors of RanGTP induced Rango (Ran-regulated importin-beta cargo) - Importin beta complex dissociation | Biochemical FRET Rango-importin beta, RanGTP-induced dissociation | Potency, µM (top dose mostly 46.1 µM), for the others: at the highest dose activity change, negative = inhibition | 0.071% of 340,000 active | AID 540253, 2011; note: % of control where 0% means no effect; nearly all actives have a fitted effect of over 45% in size
#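 Compounds preincubate 5 min with complex of recombinant Rango and importin beta in PBS with 1 mM DTT. Ran (0.6 uM) loaded with 2 mM GTP plus 0.2 uM RCC1 starts dissociation; FRET is recorded 45 min later.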
# Active calls of the source: *; ? = inconclusive; nt = not tested or not shown; [ ] = remark or other dose. Unless noted, calls come from the whole dose curve. Potency is the fitted concentration of half-maximal effect.
SMILES,ClpP mod,Rango complex inh,PTAP TSG101 blk,TDP1 inh,ALOX12 inh,Rango release inh
CCCC(=O)Nc1ccc2oc(=O)ccc2c1,25µM*,0%,-1%,-3%,0%,2%
Cn1c(=O)[nH]c(=O)c2[nH]c(CO)nc21,1%,-1%,-5%,nt,?,-14%
CC(CNC(=O)Cn1nc(C(N)=O)c2ccccc2c1=O)(c1ccccc1)c1ccccc1,nt,nt,nt,nt,32µM*,nt
C=C(C(C)=O)C(O)/C=C/c1ccco1 (stereo not drawn),nt,nt,nt,11µM*,nt,nt
CCC1CCCCN1C(=O)COC(=O)c1n[nH]c2ccccc12 (stereo not drawn),?,4%,0%,-2%,-26%,19%
Cc1ccc(S(=O)(=O)N2CCC(C(NC(=O)c3ccccc3)C(=O)NCC(C)C)CC2)cc1 (stereo not drawn),nt,nt,nt,nt,1%,nt
CSc1nnc(C)c(=O)n1COC(=O)COc1ccccc1F,nt,-1%,2%,1%,8%,-20%
Cn1ncc2c(=S)nc(Cl)[nH]c21,-2%,2%,-5%,nt,7.1µM*,-9%
CCOc1cccc2sc(NC(=O)c3ccc(S(=O)(=O)N4CCCCC4)cc3)nc12,?,nt,nt,5%,45µM*,nt
CCOC(=O)c1sc2nc(CC)c3c(c2c1N)CC(C)(C)OC3,nt,nt,nt,nt,-1%,nt
CNC(=O)c1ccc(NC(=O)Cc2ccc(OC)cc2)cc1,nt,nt,nt,nt,-4%,nt
CCOc1ccc2oc(C(=O)OCC(=O)NC(=O)NC3CCCC3)c(C)c2c1,22µM*,0%,-2%,-1%,6%,5%
CC(C)Oc1ccc(Cn2c(-c3ccco3)n[nH]c2=S)cc1,28µM*,-1%,-7%,-1%,?,1%
O=S(=O)(c1ccc2ccccc2c1)N1CCOCC1,1%,-1%,-1%,0%,-2%,7%
O[C@@H]1C[C@@H](c2nc(-c3ccccn3)no2)N(Cc2ccccc2)C1,nt,nt,nt,nt,24%[176 µM],nt
Cc1n[nH]c(=O)c2c(NC(=O)CSc3nnc(-c4ccncc4)n3C)oc(C)c12,32µM*,1%,-3%,4%,-16%,-4%
COCCn1c(N)c(C(=O)OCc2ccccc2)c2nc3ccccc3nc21,7.9µM*,?,-3%,-1%,-25%,?
CCOc1cccc2sc(NC(=O)c3ccc(S(=O)(=O)N4CCc5ccccc54)cc3)nc12,-3%,nt,nt,9%,-22%,nt
Cc1nc2scc(C)n2c(=O)c1S(=O)(=O)N1CCN(c2ccccc2)CC1,nt,0%,-4%,-6%,-10%,-25%
COC(=O)c1sc(N2C(=O)C(O)=C(C(=O)c3ccc(C)o3)C2c2ccco2)nc1C (stereo not drawn),-4%,?,6%,0%,?,?
COc1ccc(/C=C/C(=O)Oc2ccc3oc4ccccc4c3c2)cc1OC,nt,nt,nt,nt,4%,nt
CC(NC(=S)NC(=O)c1ccccc1)c1ccccc1 (stereo not drawn),-1%,6%,1%,nt,0%,4%
COc1cc(OC)c(N(C)S(=O)(=O)c2cccc(C(=O)NCc3cccs3)c2)cc1Cl,-1%,nt,nt,nt,10µM*,nt
Cc1ccccc1OCCCn1cnc2c1c(=O)n(C)c(=O)n2C,nt,nt,nt,nt,-55%,nt
COc1ccc(-c2nn(-c3ccccc3)cc2C(=O)Nc2cccc(C(=O)O)c2)cc1[N+](=O)[O-],0%,0%,-7%,22µM*,?,-9%
SMILES,ClpP mod,Rango complex inh,PTAP TSG101 blk,TDP1 inh,ALOX12 inh,Rango release inh
COc1cccc(-c2sc3ccccc3c2-c2ccc(OCCN3CCCCC3)cc2)c1,?,0%,1%,8%,nt,6%
N#Cc1ccc(C(=O)OCc2ccccn2)cc1,nt,nt,nt,nt,-38%,nt
NC(=O)COc1ccc(/C=N\NC(=O)c2ccc(-c3ccccc3)cc2)cc1,10µM*,0%,-1%,nt,-1%,6%
COc1cc(C(=O)N2CCC(CC(=O)NCCN3CCCC3)CC2)cc(OC)c1OC,nt,nt,nt,nt,22%,nt
CCOc1ccc2ccccc2c1C1NC(=S)N(C)C(C)=C1C(=O)OC (stereo not drawn),8.9µM*,3%,-4%,4%,0%,4%
Cc1oc(-c2ccc3ccccc3c2)nc1CN1CCNC(=O)C1,nt,nt,nt,nt,23%,nt
COc1ccc(C(=O)NC(=S)NNC(=O)c2ccc(NC(=O)C(C)C)cc2)cc1,1%,-1%,-1%,8%,45µM*,18%
CCOC(=O)c1c(C)[nH]c2cc(Br)c(O)cc12,-2%,-3%,-7%,3%,4%,3%
O=C(N/N=C/c1ccc(O)c(O)c1)c1cccc(S(=O)(=O)N2CCCCC2)c1,0%,1%,-1%,2%,?,-2%
CN(C(=O)Cn1nc(-c2ccc(Br)cc2)ccc1=O)C1CCCCC1,nt,nt,nt,nt,-39%,nt
Cc1cccc(C)c1-n1nnnc1C1(C)CCC(=O)N1c1ccc(N2CCOCC2)cc1 (stereo not drawn),-7%,nt,nt,nt,11µM*,nt
CC(CN1CCCCC1)OC(=O)c1cccc(F)c1 (stereo not drawn),nt,1%,-2%,nt,56µM*,-19%
S=C(NCc1ccc(Cl)cc1)Nc1ccc(Nc2ccccc2)cc1,nt,nt,nt,nt,18µM*,nt
Cc1ccc(C2N=C(N)Nc3nc4ccccc4n32)cc1 (stereo not drawn),-3%,9%,-2%,6%,6%,24%
Cn1c(=O)[nH]c(=O)c2c1nc(CN(Cc1ccccc1)Cc1ccccc1)n2CC(N)=O,nt,nt,nt,nt,2%,nt
Cc1cc(NC(=O)CSc2nc(N)c(NC(=O)c3ccccc3F)c(=O)[nH]2)no1,16µM*,0%,-2%,-4%,-1%,11%
Cc1ccc(-c2cc(C(=O)Nc3ccc(S(=O)(=O)Nc4onc(C)c4C)cc3)c3ccccc3n2)cc1,nt,3%,-1%,8%,35µM*,-16%
O=C(CN1CCN(C(=O)c2ccco2)CC1)Nc1ccccc1,nt,2%,-3%,10%,-5%,-4%
CCc1nncn1C1CCN(C(=O)c2cc(C)cc(C)c2)CC1,nt,nt,nt,nt,8%,nt
O=C(Nc1cccc2nsnc12)c1ccc(-c2ccc(Br)cc2)o1,-3%,?,3%,-7%,35µM*,?

# Assay outcomes as filed in PubChem.
